Results reported in PubChem BioAssay.
Calls of active or inactive are those of the source.

What was measured:
[1] = binders of probe aFSTL3 on microarray, primary screen, stem cell growth factor project, biochemical, small-molecule microarray, fluorescence 635/667 (AID 1064); details: higher = more signal;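 also: measures binding of the biotinylated anti-FSTL3 antibody to printed compounds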
[2] = binders from COS7 lysate, DM2A8 probe, primary screen, torsin A project, cell lysate, small-molecule microarray, fluorescence 635/667 (AID 1065); details: higher = more signal, COS7 lysate expressing mutant human TOR1A
[3] = binders of probe aFGF2 on microarray, primary screen, stem cell growth factor project, biochemical, small-molecule microarray, fluorescence 635/667 (AID 1067); details: higher = more signal;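 also: measures binding of biotinylated aFGF2 protein to printed compounds on slides; z-score merges feature fluorescence and signal-to-noise across triplicate slides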
[4] = binders of probe aFGF10 on microarray, primary screen, stem cell growth factor project, biochemical, small-molecule microarray, fluorescence 635/667 (AID 1071); details: higher = more signal;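 also: score merges 667 nm spot intensity and signal to noise from triplicate slides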
[5] = target: Neurogenic locus notch homolog protein 2 (Homo sapiens) (UniProt Q04721); assay: Notch2 binders on small-molecule microarrays, primary screen, biochemical, small-molecule microarray, 635 nm fluorescence, stem cell growth factors (AID 1073); details: Notch2 binding, higher = more signal
[6] = target: Pro-neuregulin-1, membrane-bound isoform (Homo sapiens) (UniProt Q02297); assay: NRG1 binders on small-molecule microarrays, primary screen, psychiatric disease protein project, biochemical, small-molecule microarray, fluorescence 635/667 (AID 1075); details: NRG1 binding, 635 nm fluorescence, higher = more signal;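 also: score combines 667 nm spot fluorescence with signal to noise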
[7] = system: Neuregulin-1 EGF-like domain; assay: binders of neuregulin-1 EGF-like domain, primary screen, biochemical, small-molecule microarray, 635 nm fluorescence (AID 1081); details: small-molecule microarray binding, higher = more signal;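 also: binding of the protein to compounds printed on small-molecule microarray slides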
[8] = FRG1 promoter luciferase signal modulators, primary screen, FRG1 inhibition for FSHD, cell-based, C2C12 myotubes, firefly/Renilla luciferase, luminescence (AID 1084); details: higher = more signal, called active from +8 up or from −8 down
[9] = binders of probe aFST on microarray, primary screen, stem cell growth factor project, biochemical, small-molecule microarray, fluorescence 635/667 (AID 1086); details: higher = more signal;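 also: score merges 667 nm fluorescence with signal-to-noise of each printed compound spot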
[10] = binders of probe aHhip on microarray, primary screen, stem cell growth factor project, biochemical, small-molecule microarray, fluorescence 635/667 (AID 1087); details: higher = more signal;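 also: score merges spot fluorescence at 667nm with spot signal to noise ratio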
[11] = system: PRMT1 (protein arginine N-methyltransferase 1); assay: PRMT1 binders on small-molecule microarrays, primary screen, biochemical, small-molecule microarray, 635 nm fluorescence (AID 1088); details: small-molecule microarray binding, higher = more signal;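 also: binding of Prmt1 protein to compounds spotted on small-molecule microarray slides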
[12] = yeast growth modulation, basal conditions, primary screen, YJM789 clinical isolate, OD600, 24 h (AID 1089);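 also: growth of clinical yeast isolate S. cerevisiae YJM 789 seeded 1000 cells per well; test concentration not given here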; details: S. cerevisiae YJM789 growth, higher = more signal, called active from +8 up or from −8 down
[13] = fission yeast growth modulation, primary screen, strain 972, OD600, 24 h, no modulator (AID 1090);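 also: basal condition with compound alone and no growth modifier present; test concentration not given here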; details: S. pombe 972 growth, higher = more signal, called active from +8 up or from −8 down
[14] = S. cerevisiae growth modulation with rapamycin, primary screen, strain BY4716, OD600, 96 h (AID 1091); details: higher = more signal, called active from +8 up or from −8 down; also: test concentration not given here
[15] = target: Torsin-1A-interacting protein 2 (Homo sapiens) (UniProt Q8NFQ8); assay: LULL1 binders on small-molecule microarray, primary screen, cell lysate, human LULL1 lysate, 635/667 nm fluorescence (AID 1092); details: hLULL1 lysate binding, 635 nm fluorescence, higher = more signal;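 also: probe is lysate of COS7 cells overexpressing human LULL1; score merges per-feature 667 nm fluorescence with signal-to-noise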
[16] = E. coli growth modulation, two-sided OD650, primary screen, E. coli filamentation project, strain DRC41, 24 h (AID 1093); details: OD650, 24 h, higher = more signal, called active from +8 up or from −8 down;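 also: MC1000 strain lacking acrAB efflux and sulA so SOS filamentation is blocked; test concentration not given here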
[17] = small-molecule microarray binders of probe aLefty2, primary screen, biochemical, biotinylated probe, 635/667 nm fluorescence (AID 1094); details: higher = more signal;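 also: score merges spot fluorescence near 667 nm with spot signal-to-noise ratio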
[18] = system: Noggin (protein binding on small-molecule microarray); assay: Noggin binders on small-molecule microarray, primary screen, biochemical, 635/667 nm fluorescence (AID 1095); details: 635 nm fluorescence, higher = more signal;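 also: score merges 667 nm feature fluorescence with signal to noise over triplicate slides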
[19] = target: Neurogenic locus notch homolog protein 3 (Homo sapiens) (UniProt Q9UM47); assay: NOTCH3 binders on small-molecule microarray, primary screen, biochemical, 635/667 nm fluorescence (AID 1096); details: NOTCH3 binding, 635 nm fluorescence, higher = more signal
[20] = small-molecule microarray binders of probe aEGFR, primary screen, biochemical, biotinylated probe, 635/667 nm fluorescence (AID 1097); details: higher = more signal;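 also: probe is a biotinylated anti-EGFR antibody binding compounds printed on slides; score combines fluorescence near 667 nm and signal to noise of each spot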

Sequence of Neurogenic locus notch homolog protein 2 (Homo sapiens) (Q04721 whole entry, looked up, canonical isoform): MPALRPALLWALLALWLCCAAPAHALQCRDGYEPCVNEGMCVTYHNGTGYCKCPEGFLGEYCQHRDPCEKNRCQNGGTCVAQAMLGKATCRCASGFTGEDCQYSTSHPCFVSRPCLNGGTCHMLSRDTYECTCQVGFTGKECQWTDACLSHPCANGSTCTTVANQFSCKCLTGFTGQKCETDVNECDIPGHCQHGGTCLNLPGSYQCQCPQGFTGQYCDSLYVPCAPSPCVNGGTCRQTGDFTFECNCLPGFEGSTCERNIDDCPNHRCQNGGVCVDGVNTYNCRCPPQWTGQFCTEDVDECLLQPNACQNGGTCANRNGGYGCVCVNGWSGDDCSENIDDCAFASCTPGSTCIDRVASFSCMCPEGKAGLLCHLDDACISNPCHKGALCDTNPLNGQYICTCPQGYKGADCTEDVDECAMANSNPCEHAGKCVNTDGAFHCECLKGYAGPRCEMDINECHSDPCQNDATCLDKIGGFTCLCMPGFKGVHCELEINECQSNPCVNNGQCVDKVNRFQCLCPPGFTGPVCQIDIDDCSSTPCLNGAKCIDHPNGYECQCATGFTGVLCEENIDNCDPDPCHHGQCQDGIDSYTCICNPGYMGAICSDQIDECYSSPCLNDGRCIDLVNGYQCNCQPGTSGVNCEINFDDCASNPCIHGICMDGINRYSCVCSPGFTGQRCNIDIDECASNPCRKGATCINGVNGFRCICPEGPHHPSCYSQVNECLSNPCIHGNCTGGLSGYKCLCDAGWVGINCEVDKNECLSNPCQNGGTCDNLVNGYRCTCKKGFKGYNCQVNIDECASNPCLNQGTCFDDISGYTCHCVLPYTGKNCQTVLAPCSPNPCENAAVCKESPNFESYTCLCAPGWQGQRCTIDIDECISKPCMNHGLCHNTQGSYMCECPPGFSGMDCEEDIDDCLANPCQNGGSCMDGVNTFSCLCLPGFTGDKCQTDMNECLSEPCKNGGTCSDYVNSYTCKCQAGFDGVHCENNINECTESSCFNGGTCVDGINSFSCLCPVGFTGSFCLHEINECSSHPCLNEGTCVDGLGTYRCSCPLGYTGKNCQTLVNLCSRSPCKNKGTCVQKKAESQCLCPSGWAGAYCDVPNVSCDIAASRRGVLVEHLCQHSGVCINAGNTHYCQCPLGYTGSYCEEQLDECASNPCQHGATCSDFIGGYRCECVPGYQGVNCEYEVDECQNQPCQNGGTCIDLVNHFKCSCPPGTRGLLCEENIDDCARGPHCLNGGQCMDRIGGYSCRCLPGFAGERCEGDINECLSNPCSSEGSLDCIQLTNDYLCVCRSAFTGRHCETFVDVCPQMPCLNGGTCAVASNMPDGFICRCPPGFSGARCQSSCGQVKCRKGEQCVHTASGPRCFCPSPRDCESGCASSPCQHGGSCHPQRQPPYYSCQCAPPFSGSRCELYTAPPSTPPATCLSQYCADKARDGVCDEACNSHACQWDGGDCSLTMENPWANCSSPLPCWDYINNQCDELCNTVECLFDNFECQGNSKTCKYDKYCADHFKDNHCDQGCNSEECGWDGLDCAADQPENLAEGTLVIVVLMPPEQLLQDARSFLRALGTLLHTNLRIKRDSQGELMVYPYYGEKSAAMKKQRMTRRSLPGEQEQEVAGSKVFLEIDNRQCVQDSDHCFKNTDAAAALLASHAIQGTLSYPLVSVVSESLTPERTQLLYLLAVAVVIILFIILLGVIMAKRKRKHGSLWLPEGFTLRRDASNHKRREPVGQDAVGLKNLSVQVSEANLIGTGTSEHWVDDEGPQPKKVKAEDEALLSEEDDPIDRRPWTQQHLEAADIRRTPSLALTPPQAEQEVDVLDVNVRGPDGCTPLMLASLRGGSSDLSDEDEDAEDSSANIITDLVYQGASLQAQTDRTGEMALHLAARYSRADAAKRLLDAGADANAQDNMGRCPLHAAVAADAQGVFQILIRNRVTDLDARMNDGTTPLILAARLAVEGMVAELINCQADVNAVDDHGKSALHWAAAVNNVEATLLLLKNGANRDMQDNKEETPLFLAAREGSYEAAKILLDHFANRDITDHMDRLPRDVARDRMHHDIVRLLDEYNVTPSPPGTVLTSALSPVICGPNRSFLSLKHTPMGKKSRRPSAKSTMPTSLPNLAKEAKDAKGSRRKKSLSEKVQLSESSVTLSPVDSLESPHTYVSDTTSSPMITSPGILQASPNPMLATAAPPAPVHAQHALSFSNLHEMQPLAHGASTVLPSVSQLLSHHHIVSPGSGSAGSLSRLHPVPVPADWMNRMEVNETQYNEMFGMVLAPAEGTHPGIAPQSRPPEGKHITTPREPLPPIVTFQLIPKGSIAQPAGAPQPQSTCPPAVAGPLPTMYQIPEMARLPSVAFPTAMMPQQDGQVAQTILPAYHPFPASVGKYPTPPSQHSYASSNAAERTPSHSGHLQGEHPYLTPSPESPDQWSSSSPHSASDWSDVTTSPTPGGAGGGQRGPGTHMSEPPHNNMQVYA
Sequence of Pro-neuregulin-1, membrane-bound isoform (Homo sapiens) (Q02297 whole entry, looked up, the tested form may be a part, canonical isoform): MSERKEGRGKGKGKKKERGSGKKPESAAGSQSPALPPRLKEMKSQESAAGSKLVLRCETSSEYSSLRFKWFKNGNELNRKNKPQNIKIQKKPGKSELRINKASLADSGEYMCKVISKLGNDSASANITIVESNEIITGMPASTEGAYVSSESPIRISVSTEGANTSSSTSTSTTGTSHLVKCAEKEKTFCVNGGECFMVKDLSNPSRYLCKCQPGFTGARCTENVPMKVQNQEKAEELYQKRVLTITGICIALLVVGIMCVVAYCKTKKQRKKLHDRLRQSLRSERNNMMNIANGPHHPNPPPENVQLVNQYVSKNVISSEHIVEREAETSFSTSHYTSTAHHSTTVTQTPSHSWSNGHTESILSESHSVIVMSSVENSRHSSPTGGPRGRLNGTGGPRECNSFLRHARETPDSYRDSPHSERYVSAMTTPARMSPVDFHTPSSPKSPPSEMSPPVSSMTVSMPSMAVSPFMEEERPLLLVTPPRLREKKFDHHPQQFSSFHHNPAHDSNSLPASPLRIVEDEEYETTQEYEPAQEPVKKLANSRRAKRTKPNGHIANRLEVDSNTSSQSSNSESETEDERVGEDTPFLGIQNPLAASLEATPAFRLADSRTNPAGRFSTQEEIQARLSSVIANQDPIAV
Sequence of Torsin-1A-interacting protein 2 (Homo sapiens) (Q8NFQ8 whole entry, looked up): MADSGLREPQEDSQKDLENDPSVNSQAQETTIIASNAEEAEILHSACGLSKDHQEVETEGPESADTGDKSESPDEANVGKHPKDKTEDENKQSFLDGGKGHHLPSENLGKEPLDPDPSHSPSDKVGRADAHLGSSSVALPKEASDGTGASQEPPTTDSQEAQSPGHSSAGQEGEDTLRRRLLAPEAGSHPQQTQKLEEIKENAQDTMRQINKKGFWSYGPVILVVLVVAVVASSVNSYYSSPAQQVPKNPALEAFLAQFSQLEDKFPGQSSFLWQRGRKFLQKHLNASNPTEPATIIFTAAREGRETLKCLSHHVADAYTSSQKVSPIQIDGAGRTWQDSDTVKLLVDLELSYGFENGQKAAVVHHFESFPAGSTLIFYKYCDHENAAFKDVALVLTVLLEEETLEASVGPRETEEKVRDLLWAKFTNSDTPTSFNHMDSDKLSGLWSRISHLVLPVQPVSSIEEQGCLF

CC(C)=NOC[C@@H](O)[C@H]1O[C@@H]2OC(C)(C)O[C@@H]2[C@H]1O
composite z-score [1]: -0.732
composite z-score [2]: 0.97
composite z-score [3]: 0.197
composite z-score [4]: 0.502
composite z-score [5]: 1.09
composite z-score [6]: 0.233
composite z-score [7]: 0.457
z-score [8]: -0.476 (inactive)
composite z-score [9]: 0.548
composite z-score [10]: -0.191
composite z-score [11]: 0.956
z-score [12]: 0.51 (inactive)
z-score [13]: 0.0819 (inactive)
z-score [14]: 0.243 (inactive)
composite z-score [15]: 0.178
z-score [16]: 0.132 (inactive)
composite z-score [17]: 0.19
composite z-score [18]: 0.625
composite z-score [19]: 0.498
composite z-score [20]: 0.0727

COc1ccc(COC(=O)NN=C2C[C@@H](O)[C@@H](O)[C@@H]3[C@@H]4C(=O)N(C[C@@H]5CCCO5)C(=O)[C@@H]4CC[C@@H]23)cc1
composite z-score [1]: -0.227
composite z-score [2]: 0.359
composite z-score [3]: -0.156
composite z-score [4]: 0.878
composite z-score [5]: -0.0739
composite z-score [6]: 0.393
composite z-score [7]: 0.775
z-score [8]: -0.913 (inactive)
composite z-score [9]: 0.0269
composite z-score [10]: -0.117
composite z-score [11]: 0.674
z-score [12]: 0.137 (inactive)
z-score [13]: 0.467 (inactive)
z-score [14]: -0.389 (inactive)
composite z-score [15]: 0.486
z-score [16]: 0.859 (inactive)
composite z-score [17]: -0.145
composite z-score [18]: 0.585
composite z-score [19]: 0.106
composite z-score [20]: -0.1

C=CC[C@@H]1C=C[C@H](ON=C(C)CCN2CCCCc3nc(C)c(C)cc32)[C@@H](CO)O1
composite z-score [1]: 0.407
composite z-score [2]: 1.57
composite z-score [3]: -0.0704
composite z-score [4]: 0.129
composite z-score [5]: 0.145
composite z-score [6]: 0.37
composite z-score [7]: 0.899
z-score [8]: 0.389 (inactive)
composite z-score [9]: 0.238
composite z-score [10]: 0.0053
composite z-score [11]: 1.47
z-score [12]: -1.19 (inactive)
z-score [13]: 0.805 (inactive)
z-score [14]: -0.508 (inactive)
composite z-score [15]: 1.77
z-score [16]: -0.0376 (inactive)
composite z-score [17]: -0.0769
composite z-score [18]: 1.21
composite z-score [19]: 0.67
composite z-score [20]: 0.044

CCc1cc2c(nc1CC)CCN(CCC(C)=NO[C@@H]1O[C@H](COC(C)=O)[C@@H](OC(C)=O)[C@H](OC(C)=O)[C@H]1OC(C)=O)C2
composite z-score [1]: -0.191
composite z-score [2]: 0.905
composite z-score [3]: 0.0333
composite z-score [4]: 0.928
composite z-score [5]: 0.839
composite z-score [6]: 0.408
composite z-score [7]: 0.996
z-score [8]: 1.05 (inactive)
composite z-score [9]: 0.365
composite z-score [10]: -0.0994
composite z-score [11]: 1.55
z-score [12]: -0.149 (inactive)
z-score [13]: -0.35 (inactive)
z-score [14]: 0.143 (inactive)
composite z-score [15]: 0.809
z-score [16]: -0.551 (inactive)
composite z-score [17]: -0.0271
composite z-score [18]: 1.06
composite z-score [19]: 1.1
composite z-score [20]: 0.131

CC(C)=CCCC(C)=CCON=C1C[C@@H](O)[C@@H](O)[C@@H]2[C@@H]3C(=O)N(C4CCCCC4)C(=O)[C@@H]3CC[C@H]12
composite z-score [1]: -0.317
composite z-score [2]: 0.396
composite z-score [3]: -0.0725
composite z-score [4]: 0.548
composite z-score [5]: 0.535
composite z-score [6]: 0.475
composite z-score [7]: 0.255
z-score [8]: 0.0864 (inactive)
composite z-score [9]: 0.53
composite z-score [10]: 0.408
composite z-score [11]: 1.52
z-score [12]: 0.194 (inactive)
z-score [13]: -0.312 (inactive)
z-score [14]: -0.382 (inactive)
composite z-score [15]: 0.341
z-score [16]: 0.474 (inactive)
composite z-score [17]: -0.0575
composite z-score [18]: 1.07
composite z-score [19]: 0.789
composite z-score [20]: 0.0065

O=C1[C@H]2[C@H]3[C@H](O)[C@H](O)CC(=NO[C@@H]4O[C@H](CO)[C@@H](O)[C@H](O)[C@H]4O)[C@@H]3CC[C@H]2C(=O)N1C1CCCCC1
composite z-score [1]: -0.599
composite z-score [2]: -0.0085
composite z-score [3]: -0.0924
composite z-score [4]: 0.233
composite z-score [5]: 0.598
composite z-score [6]: 0.132
composite z-score [7]: 0.0698
z-score [8]: -0.637 (inactive)
composite z-score [9]: 0.296
composite z-score [10]: -0.0645
composite z-score [11]: 0.112
z-score [12]: 0.0081 (inactive)
z-score [13]: -0.159 (inactive)
z-score [14]: -0.291 (inactive)
composite z-score [15]: 0.301
z-score [16]: -0.166 (inactive)
composite z-score [17]: -0.174
composite z-score [18]: 0.662
composite z-score [19]: 0.749
composite z-score [20]: -0.111

CCCCOC(OCCCC)C(O)CSc1ccc2ccccc2c1 (stereo not given)
composite z-score [1]: -0.283
composite z-score [2]: 0.61
composite z-score [3]: -0.0599
composite z-score [4]: 0.291
composite z-score [5]: 0.525
composite z-score [6]: -0.213
composite z-score [7]: 0.461
z-score [8]: -1.52 (inactive)
composite z-score [9]: 0.105
composite z-score [10]: 0.157
composite z-score [11]: 0.642
z-score [12]: 0.12 (inactive)
z-score [13]: -2.25 (inactive)
z-score [14]: 0.594 (inactive)
composite z-score [15]: 0.556
z-score [16]: -0.419 (inactive)
composite z-score [17]: -0.136
composite z-score [18]: 0.542
composite z-score [19]: 0.776
composite z-score [20]: -0.15

OC[C@H]1O[C@H](C#Cc2ccccc2)C=C[C@@H]1O
composite z-score [1]: -0.406
composite z-score [2]: -0.437
composite z-score [3]: -0.0732
composite z-score [4]: 0.325
composite z-score [5]: 0.322
composite z-score [6]: 0.0659
composite z-score [7]: 0.0463
z-score [8]: -0.999 (inactive)
composite z-score [9]: 0.101
composite z-score [10]: 0.107
composite z-score [11]: 0.232
z-score [12]: 0.643 (inactive)
z-score [13]: -1.33 (inactive)
z-score [14]: -0.98 (inactive)
composite z-score [15]: 0.233
z-score [16]: 0.897 (inactive)
composite z-score [17]: -0.113
composite z-score [18]: 0.498
composite z-score [19]: 0.609
composite z-score [20]: -0.124

COC(=O)[C@@H]1CC[C@H](C)[C@@H](c2ccc(Br)cc2)N1C[C@H](O)CN=[N+]=[N-]
composite z-score [1]: -0.0566
composite z-score [2]: 0.143
composite z-score [3]: -0.0925
composite z-score [4]: 0.171
composite z-score [5]: -0.0324
composite z-score [6]: 0.374
composite z-score [7]: -0.0594
z-score [8]: 0.348 (inactive)
composite z-score [9]: -0.193
composite z-score [10]: 0.478
composite z-score [11]: -0.164
z-score [12]: -0.209 (inactive)
z-score [13]: -4.62 (inactive)
z-score [14]: -2.03 (inactive)
composite z-score [15]: 0.512
z-score [16]: 0.449 (inactive)
composite z-score [17]: -0.181
composite z-score [18]: -0.133
composite z-score [19]: -0.0269
composite z-score [20]: -0.139

CC(CCC(=O)OC[C@H]1O[C@H](C#Cc2ccccc2)C=C[C@@H]1Oc1ccc(C)cc1)=NO[C@@H](C)c1cc(-c2c(C)cc(C)cc2C)no1
composite z-score [1]: -0.0913
composite z-score [2]: -1.14
composite z-score [3]: -0.144
composite z-score [4]: -0.558
composite z-score [5]: -1.58
composite z-score [6]: 0.122
composite z-score [7]: -0.525
z-score [8]: 0.87 (inactive)
composite z-score [9]: -0.213
composite z-score [10]: 0.312
composite z-score [11]: -0.187
z-score [12]: 0.914 (inactive)
z-score [13]: 0.811 (inactive)
z-score [14]: 0.361 (inactive)
composite z-score [15]: 0.226
z-score [16]: -0.318 (inactive)
composite z-score [17]: -0.328
composite z-score [18]: -0.199
composite z-score [19]: -1.12
composite z-score [20]: -0.296
